Targets with a hit are over-represented here; the source holds about 7,900 in all. About 0.6% of all pairs of compound and target were hits.
How the values were obtained:
Assay in all cases: log2 fold change, soluble protein after heating vs DMSO (PISA); higher = thermal stabilisation; K562 cells, 10 uM, 30 min; active = over 0.2 and 3.5 SD of the protein, either way, in both replicates (recomputed)
IRAK-1-4 Inhibitor I = compound: C1COCCN1CCN2C3=CC=CC=C3N=C2NC(=O)C4=CC(=CC=C4)[N+](=O)[O-] [IRAK-1-4 Inhibitor I]
Method in brief: (§1)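 Soluble protein was defined as the supernatant after 21,000xg for 90 min. It came from K562 cells at 2×10^6 cells/mL given 10 μM compound for 30 min, heated in aliquots for 3 min across 48°C-58°C, pooled, and extracted in PBS with 0.5% NP-40 at 4°C, and was quantified by TMTpro 16plex LC-MS/MS with equalised channel sums. Thermal stability against control samples, from duplicates, is reported as log2 fold change.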

ibrutinib = compound: C=CC(=O)N1CCC[C@@H](n2nc(-c3ccc(Oc4ccccc4)cc3)c3c(N)ncnc32)C1 [ibrutinib]
Method in brief: as §1

[1] = compound: CC(=O)c1cnc2ccc(-c3cc(Cl)c(O)c(Cl)c3)nc2c1N[C@H]1CC[C@H](CN(C)C)CC1
Method in brief: as §1

ralimetinib = compound: CC(C)(C)Cn1c(N)nc2ccc(-c3[nH]c(C(C)(C)C)nc3-c3ccc(F)cc3)nc21 [ralimetinib]
Method in brief: as §1

[2] = compound: CC(C)C1=C2N=C(C=C(N2N=C1)NCC3=CC=CC=C3)NCCCCCCN
Method in brief: as §1

[3] = compound: CC(C)C[C@@H](C=O)NC(=O)[C@H](CC(C)C)NC(=O)[C@H](CC(C)C)NC(=O)OCc1ccccc1
Method in brief: as §1

pinometostat = compound: CC(C)N(C[C@H]1O[C@@H](n2cnc3c(N)ncnc32)[C@H](O)[C@@H]1O)[C@H]1C[C@@H](CCc2nc3cc(C(C)(C)C)ccc3[nH]2)C1 [pinometostat]
Method in brief: as §1

[4] = compound: CC1=C(C(CC(=O)N1)C2=CC=C(C=C2)C(F)(F)F)C(=O)NC3=C(C=C4C(=C3)C=NN4)F
Method in brief: as §1

[5] = compound: CC1=C(C2=C(C=C1)C(=O)C3=CC=CC=C3N2CCCN)C
Method in brief: as §1

[6] = compound: CC(C)(O)CC(=O)NCCn1ccc2ncnc(Nc3ccc(Oc4cccc(C(F)(F)F)c4)c(Cl)c3)c21
Method in brief: as §1

Measured: log2 fold change

UNC119B (UniProt A6NIH7)
inactive: IRAK-1-4 Inhibitor I 0.113 | ibrutinib 0.08 | [1] 0.028 | ralimetinib 0.014 | [2] 0.272 | [3] 0.088 | pinometostat 0.126 | [4] -0.048 | [5] -0.047

UBA52 (UniProt P62987)
inactive: IRAK-1-4 Inhibitor I -0.098 | ibrutinib 0.091 | [1] 0.21 | ralimetinib 0.139 | [6] 0.107 | [2] 0.044 | [3] 0.147 | pinometostat 0.358 | [5] -0.532

TMEM128 (UniProt Q5BJH2)
active: [1] 0.45
inactive: IRAK-1-4 Inhibitor I -0.046 | ibrutinib -0.025 | ralimetinib -0.036 | [6] -0.051 | [2] 0.028 | [3] 0.108 | pinometostat 0.122 | [4] 0.001 | [5] 0

TMEM164 (UniProt Q5U3C3)
inactive: IRAK-1-4 Inhibitor I 0.057 | ibrutinib -0.036 | [1] -0.088 | [6] -0.025 | [2] -0.309 | pinometostat -0.073 | [4] -0.08 | [5] 0.066

WARS1 (UniProt G3V277)
inactive: IRAK-1-4 Inhibitor I -0.005 | ibrutinib -0.064 | [1] -0.184 | [2] -0.009 | pinometostat 0.114 | [4] 0.091 | [5] 0.087

TTI2 (UniProt Q6NXR4)
inactive: IRAK-1-4 Inhibitor I -0.032 | ibrutinib -0.006 | [1] 0.005 | ralimetinib 0.033 | [6] -0.196 | [2] -0.079 | [3] 0.032 | pinometostat 0.016 | [4] -0.044 | [5] 0.033

WEE1 (UniProt P30291)
active: [1] -1.1
inactive: IRAK-1-4 Inhibitor I 0.025 | ibrutinib 0.013 | ralimetinib 0.037 | [6] -0.034 | [2] -0.019 | [3] 0.296 | pinometostat 0.066 | [4] 0.05 | [5] 0.263

WRB (UniProt O00258)
inactive: IRAK-1-4 Inhibitor I 0.006 | ibrutinib 0.014 | [1] -0.074 | ralimetinib 0.004 | [6] 0.015 | [2] 0.043 | [3] -0.043 | pinometostat -0.032 | [4] -0.006 | [5] 0.011

WDR75 (UniProt Q8IWA0)
inactive: IRAK-1-4 Inhibitor I -0.081 | ibrutinib -0.026 | [1] -0.196 | ralimetinib 0.189 | [6] 0.012 | [3] 0.178 | pinometostat 0.197 | [4] 0.058 | [5] 0.402

UBE3B (UniProt Q7Z3V4)
inactive: IRAK-1-4 Inhibitor I -0.182 | ibrutinib -0.019 | [1] -0.068 | ralimetinib -0.296 | [6] -0.154 | [3] 0.001 | pinometostat 0.239 | [4] -0.102 | [5] -0.188

VKORC1 (UniProt Q9BQB6)
inactive: IRAK-1-4 Inhibitor I -0.056 | ibrutinib 0.024 | [1] -0.033 | ralimetinib -0.052 | [2] -0.306 | [3] -0.029 | pinometostat 0.092 | [4] 0.007 | [5] 0.049

USO1 isoform 2 (UniProt O60763)
inactive: IRAK-1-4 Inhibitor I 0.05 | ibrutinib -0.025 | [1] 0.066 | ralimetinib 0.004 | [6] -0.061 | [2] -0.108 | [3] -0.01 | pinometostat 0.008 | [4] -0.011 | [5] -0.005

TNPO2 (UniProt O14787)
Sequence of UniProt O14787 (O14787 whole entry, looked up): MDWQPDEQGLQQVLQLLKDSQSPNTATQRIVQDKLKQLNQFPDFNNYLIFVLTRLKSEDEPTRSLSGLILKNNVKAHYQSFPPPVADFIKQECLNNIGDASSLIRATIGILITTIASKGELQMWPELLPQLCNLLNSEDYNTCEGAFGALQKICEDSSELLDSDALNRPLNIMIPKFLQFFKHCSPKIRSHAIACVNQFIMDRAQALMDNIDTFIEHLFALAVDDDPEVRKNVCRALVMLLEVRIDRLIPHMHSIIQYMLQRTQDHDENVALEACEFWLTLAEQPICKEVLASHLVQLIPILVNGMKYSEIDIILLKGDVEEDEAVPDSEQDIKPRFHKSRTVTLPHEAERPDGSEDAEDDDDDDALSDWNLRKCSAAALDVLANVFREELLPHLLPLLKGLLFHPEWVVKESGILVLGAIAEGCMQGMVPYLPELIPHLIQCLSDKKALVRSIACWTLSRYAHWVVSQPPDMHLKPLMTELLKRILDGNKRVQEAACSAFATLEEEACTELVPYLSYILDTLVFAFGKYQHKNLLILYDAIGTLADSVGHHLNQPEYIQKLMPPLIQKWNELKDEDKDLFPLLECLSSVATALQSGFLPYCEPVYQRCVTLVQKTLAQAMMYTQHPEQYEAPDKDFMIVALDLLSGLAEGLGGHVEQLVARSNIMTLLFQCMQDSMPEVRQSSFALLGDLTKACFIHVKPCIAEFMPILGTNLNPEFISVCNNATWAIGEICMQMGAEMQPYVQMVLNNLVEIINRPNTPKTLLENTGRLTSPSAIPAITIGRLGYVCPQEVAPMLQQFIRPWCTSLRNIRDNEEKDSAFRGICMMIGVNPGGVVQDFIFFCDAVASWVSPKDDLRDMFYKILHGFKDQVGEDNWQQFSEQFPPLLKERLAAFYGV
active: [2] -0.339
inactive: IRAK-1-4 Inhibitor I -0.088 | ibrutinib -0.023 | [1] -0.051 | ralimetinib 0.027 | [6] -0.138 | [3] -0.042 | pinometostat 0.012 | [4] 0.023 | [5] -0.171

UCHL5 isoform 3 (UniProt Q9Y5K5)
inactive: IRAK-1-4 Inhibitor I -0.012 | ibrutinib -0.222 | [1] -0.021 | ralimetinib 0.006 | [6] -0.357 | [2] -0.143 | [3] 0.077 | pinometostat -0.044 | [4] 0.068 | [5] 0.028

TSG101 (UniProt Q99816)
Sequence of UniProt Q99816 (Q99816 whole entry, looked up): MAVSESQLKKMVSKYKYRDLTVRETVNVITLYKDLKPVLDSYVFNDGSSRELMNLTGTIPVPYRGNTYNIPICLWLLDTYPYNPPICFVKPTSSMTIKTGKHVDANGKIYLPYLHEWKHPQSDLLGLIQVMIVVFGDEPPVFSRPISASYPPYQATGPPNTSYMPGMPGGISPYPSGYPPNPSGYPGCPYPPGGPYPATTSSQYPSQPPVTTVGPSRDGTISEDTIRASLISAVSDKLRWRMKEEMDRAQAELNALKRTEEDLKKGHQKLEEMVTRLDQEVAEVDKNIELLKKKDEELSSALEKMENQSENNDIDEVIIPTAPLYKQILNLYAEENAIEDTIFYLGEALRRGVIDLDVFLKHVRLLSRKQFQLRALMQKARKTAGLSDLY
inactive: IRAK-1-4 Inhibitor I 0.05 | ibrutinib 0.004 | [1] -0.017 | ralimetinib -0.005 | [6] -0.025 | [2] -0.146 | [3] 0.031 | pinometostat -0.003 | [4] 0.001 | [5] -0.012

U2AF1L5 (UniProt P0DN76)
inactive: IRAK-1-4 Inhibitor I 0.042 | ibrutinib -0.032 | [1] -0.389 | [2] -0.19 | pinometostat 0.014 | [4] -0.209 | [5] -0.067

XPNPEP1 isoform 3 (UniProt Q9NQW7)
Sequence of UniProt Q9NQW7 (Q9NQW7 whole entry, looked up): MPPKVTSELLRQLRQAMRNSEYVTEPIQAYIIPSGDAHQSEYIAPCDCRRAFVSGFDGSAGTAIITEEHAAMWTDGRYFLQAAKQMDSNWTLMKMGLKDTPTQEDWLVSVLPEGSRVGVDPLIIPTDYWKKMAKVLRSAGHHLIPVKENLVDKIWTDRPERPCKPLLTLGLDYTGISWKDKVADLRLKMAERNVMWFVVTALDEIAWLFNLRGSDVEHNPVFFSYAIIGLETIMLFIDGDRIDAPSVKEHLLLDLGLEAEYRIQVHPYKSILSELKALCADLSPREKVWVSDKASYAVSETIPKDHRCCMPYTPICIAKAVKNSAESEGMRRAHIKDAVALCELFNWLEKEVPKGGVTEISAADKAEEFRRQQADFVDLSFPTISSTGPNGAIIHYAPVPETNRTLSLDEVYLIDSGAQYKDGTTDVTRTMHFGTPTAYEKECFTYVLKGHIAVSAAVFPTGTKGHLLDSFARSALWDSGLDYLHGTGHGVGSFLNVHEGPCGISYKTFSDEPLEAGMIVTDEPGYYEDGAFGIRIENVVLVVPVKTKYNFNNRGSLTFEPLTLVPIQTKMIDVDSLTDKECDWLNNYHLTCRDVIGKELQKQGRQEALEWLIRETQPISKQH
inactive: IRAK-1-4 Inhibitor I 0.07 | ibrutinib -0.002 | [1] -0.011 | ralimetinib -0.03 | [6] -0.016 | [2] -0.135 | [3] -0.073 | pinometostat -0.006 | [4] -0.014 | [5] 0.045

TRIM44 (UniProt Q96DX7)
inactive: IRAK-1-4 Inhibitor I 0.031 | ibrutinib 0.018 | [1] 0.067 | ralimetinib -0.094 | [2] -0.06 | [3] 0.061 | pinometostat -0.01 | [4] -0.007
active: [5] -0.327

USP3 (UniProt Q9Y6I4)
Sequence of UniProt Q9Y6I4 (Q9Y6I4 whole entry, looked up): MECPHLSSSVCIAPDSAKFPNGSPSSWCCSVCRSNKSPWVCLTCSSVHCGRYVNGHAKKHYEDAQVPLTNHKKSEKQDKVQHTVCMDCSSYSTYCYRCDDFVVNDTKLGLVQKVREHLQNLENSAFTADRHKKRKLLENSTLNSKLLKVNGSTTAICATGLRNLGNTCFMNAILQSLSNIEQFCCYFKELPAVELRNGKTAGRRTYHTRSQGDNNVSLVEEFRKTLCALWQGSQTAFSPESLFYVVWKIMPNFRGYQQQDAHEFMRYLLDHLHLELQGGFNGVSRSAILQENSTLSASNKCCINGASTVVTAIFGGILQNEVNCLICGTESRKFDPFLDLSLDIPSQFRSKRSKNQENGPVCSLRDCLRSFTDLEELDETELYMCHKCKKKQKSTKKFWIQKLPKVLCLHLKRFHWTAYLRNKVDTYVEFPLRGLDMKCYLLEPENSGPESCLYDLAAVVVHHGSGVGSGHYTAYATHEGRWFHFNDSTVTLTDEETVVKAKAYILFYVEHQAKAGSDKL
inactive: IRAK-1-4 Inhibitor I 0.035 | ibrutinib -0.083 | [1] -0.126 | ralimetinib -0.013 | [6] -0.107 | [2] -0.146 | [3] -0.145 | pinometostat -0.075 | [4] 0.006 | [5] -0.006

TMEM63B (UniProt Q5T3F8)
Sequence of UniProt Q5T3F8 (Q5T3F8 whole entry, looked up): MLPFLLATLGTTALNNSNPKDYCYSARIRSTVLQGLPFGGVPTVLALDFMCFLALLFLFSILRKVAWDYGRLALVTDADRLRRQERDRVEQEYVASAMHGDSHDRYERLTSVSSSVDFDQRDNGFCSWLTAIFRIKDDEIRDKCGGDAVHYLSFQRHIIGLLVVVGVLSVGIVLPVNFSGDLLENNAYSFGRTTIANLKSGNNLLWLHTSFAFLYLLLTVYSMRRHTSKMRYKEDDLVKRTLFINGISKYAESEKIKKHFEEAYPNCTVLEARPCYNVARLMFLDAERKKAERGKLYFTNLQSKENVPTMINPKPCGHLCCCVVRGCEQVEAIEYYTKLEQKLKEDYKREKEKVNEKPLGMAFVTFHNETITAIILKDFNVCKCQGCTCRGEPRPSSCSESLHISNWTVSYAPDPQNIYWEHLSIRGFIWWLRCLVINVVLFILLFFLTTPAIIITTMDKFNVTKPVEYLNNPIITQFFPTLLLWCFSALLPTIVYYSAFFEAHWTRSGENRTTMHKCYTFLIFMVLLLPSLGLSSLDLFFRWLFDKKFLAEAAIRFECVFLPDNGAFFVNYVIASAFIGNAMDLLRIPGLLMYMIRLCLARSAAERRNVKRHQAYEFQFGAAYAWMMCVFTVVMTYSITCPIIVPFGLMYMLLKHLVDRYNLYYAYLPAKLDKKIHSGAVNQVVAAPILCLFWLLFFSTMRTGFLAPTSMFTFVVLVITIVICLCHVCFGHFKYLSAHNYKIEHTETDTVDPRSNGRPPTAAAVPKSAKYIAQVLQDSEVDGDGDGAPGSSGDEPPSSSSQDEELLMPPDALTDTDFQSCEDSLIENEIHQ
inactive: IRAK-1-4 Inhibitor I -0.01 | ibrutinib -0.055 | [1] -0.002 | ralimetinib -0.034 | [6] 0.011 | [2] -0.157 | [3] -0.01 | pinometostat 0.041 | [4] 0.027 | [5] 0.054

TSC2 (UniProt P49815)
inactive: IRAK-1-4 Inhibitor I -0.045 | ibrutinib 0.028 | [1] 0.05 | ralimetinib 0.091 | [6] -0.001 | [2] 0.103 | [3] 0.056 | pinometostat 0.085 | [5] 0.105

UXT isoform 2 (UniProt Q9UBK9)
Sequence of UniProt Q9UBK9 (Q9UBK9 whole entry, looked up): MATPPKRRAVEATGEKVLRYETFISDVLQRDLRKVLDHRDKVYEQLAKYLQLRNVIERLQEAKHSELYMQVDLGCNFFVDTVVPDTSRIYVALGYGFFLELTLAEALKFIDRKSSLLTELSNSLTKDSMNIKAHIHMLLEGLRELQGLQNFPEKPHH
inactive: IRAK-1-4 Inhibitor I 0.103 | ibrutinib -0.033 | [1] -0.019 | ralimetinib -0.031 | [6] -0.005 | [2] 0.316 | [3] 0.082 | pinometostat -0.141 | [4] -0.016 | [5] 0.194

TRIM28 (UniProt Q13263)
Sequence of UniProt Q13263 (Q13263 whole entry, looked up): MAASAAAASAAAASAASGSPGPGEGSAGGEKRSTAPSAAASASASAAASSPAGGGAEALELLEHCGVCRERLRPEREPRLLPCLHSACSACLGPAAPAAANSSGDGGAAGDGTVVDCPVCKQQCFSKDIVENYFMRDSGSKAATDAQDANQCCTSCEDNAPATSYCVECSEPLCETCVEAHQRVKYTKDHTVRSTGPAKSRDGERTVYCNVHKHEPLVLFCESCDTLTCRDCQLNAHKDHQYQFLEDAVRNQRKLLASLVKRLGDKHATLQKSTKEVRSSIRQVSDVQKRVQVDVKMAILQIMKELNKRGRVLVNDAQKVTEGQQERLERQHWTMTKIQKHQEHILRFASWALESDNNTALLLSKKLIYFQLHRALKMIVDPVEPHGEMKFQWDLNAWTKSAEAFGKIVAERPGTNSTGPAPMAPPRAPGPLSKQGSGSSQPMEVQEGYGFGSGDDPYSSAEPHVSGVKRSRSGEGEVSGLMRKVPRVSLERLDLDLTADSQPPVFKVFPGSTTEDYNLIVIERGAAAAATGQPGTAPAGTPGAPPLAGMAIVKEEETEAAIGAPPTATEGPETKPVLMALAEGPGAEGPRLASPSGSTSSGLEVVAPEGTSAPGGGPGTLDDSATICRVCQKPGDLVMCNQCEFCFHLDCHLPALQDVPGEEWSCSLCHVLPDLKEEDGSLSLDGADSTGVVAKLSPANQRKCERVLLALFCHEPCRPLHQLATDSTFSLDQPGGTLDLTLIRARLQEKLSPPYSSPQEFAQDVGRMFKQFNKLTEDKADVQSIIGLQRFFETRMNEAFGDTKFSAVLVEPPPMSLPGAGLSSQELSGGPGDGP
inactive: IRAK-1-4 Inhibitor I -0.008 | ibrutinib -0.033 | [1] 0.052 | ralimetinib -0.003 | [6] -0.035 | [2] -0.087 | [3] 0.018 | pinometostat -0.056 | [4] -0.002 | [5] -0.152

TMEM184C (UniProt Q9NVA4)
Sequence of UniProt Q9NVA4 (Q9NVA4 whole entry, looked up): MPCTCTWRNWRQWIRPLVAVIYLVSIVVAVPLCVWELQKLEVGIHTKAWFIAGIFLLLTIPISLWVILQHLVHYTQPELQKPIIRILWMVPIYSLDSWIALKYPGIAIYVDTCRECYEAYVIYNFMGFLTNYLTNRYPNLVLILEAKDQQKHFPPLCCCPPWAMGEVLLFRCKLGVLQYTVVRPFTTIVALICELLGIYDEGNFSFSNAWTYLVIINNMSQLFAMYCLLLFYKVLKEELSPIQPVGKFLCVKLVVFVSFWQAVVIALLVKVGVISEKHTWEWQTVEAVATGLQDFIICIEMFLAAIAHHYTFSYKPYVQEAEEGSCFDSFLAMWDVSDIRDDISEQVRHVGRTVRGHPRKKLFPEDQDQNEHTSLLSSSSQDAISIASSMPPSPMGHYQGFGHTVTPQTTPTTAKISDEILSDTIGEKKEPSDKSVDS
inactive: IRAK-1-4 Inhibitor I 0.105 | ibrutinib -0.037 | [1] 0.042 | ralimetinib -0.033 | [6] 0.088 | [3] 0.042 | pinometostat -0.021 | [4] 0.081 | [5] -0.005

TMEM192 (UniProt Q8IY95)
Sequence of UniProt Q8IY95 (Q8IY95 whole entry, looked up): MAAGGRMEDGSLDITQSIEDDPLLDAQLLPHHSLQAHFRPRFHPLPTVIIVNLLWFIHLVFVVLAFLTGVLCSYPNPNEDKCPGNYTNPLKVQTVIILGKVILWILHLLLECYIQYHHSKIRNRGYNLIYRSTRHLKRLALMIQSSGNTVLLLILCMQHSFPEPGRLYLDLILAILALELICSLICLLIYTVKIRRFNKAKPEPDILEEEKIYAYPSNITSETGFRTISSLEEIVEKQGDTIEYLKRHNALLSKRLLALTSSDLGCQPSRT
active: [2] -0.481
inactive: IRAK-1-4 Inhibitor I 0.047 | ibrutinib -0.014 | [1] -0.012 | ralimetinib 0.025 | [6] 0.004 | [3] 0.029 | pinometostat 0.051 | [4] -0.004 | [5] -0.019

WDR11 (UniProt Q9BZH6)
inactive: IRAK-1-4 Inhibitor I 0.009 | ibrutinib -0.112 | [1] -0.01 | ralimetinib -0.068 | [6] -0.018 | [2] -0.056 | [3] -0.047 | pinometostat 0 | [4] 0.069 | [5] 0.065

UTP3 (UniProt Q9NQZ2)
inactive: IRAK-1-4 Inhibitor I -0.053 | ibrutinib 0.072 | [1] 0.031 | ralimetinib 0.021 | [6] 0.062 | [2] -0.062 | [3] 0.253 | pinometostat 0.159 | [5] -0.571

UBIAD1 (UniProt Q9Y5Z9)
inactive: IRAK-1-4 Inhibitor I 0.012 | ibrutinib -0.009 | [1] -0.055 | ralimetinib -0.032 | [2] -0.069 | [3] 0.029 | pinometostat -0.104 | [4] -0.04 | [5] 0.047

TSEN2 (UniProt Q8NCE0)
inactive: IRAK-1-4 Inhibitor I 0.073 | ibrutinib -0.022 | [1] -0.116 | ralimetinib -0.034 | [6] -0.127 | [2] 0.033 | [3] -0.001 | pinometostat 0.004 | [4] 0.055 | [5] 0.027

TXNL4B (UniProt Q9NX01)
inactive: IRAK-1-4 Inhibitor I 0.132 | ibrutinib -0.065 | [1] -0.071 | ralimetinib -0.057 | [2] -0.02 | [3] 0.074 | pinometostat -0.053 | [4] 0.026 | [5] 0.067

TMEM106B (UniProt Q9NUM4)
inactive: IRAK-1-4 Inhibitor I 0.056 | ibrutinib 0.029 | [1] 0.043 | [6] 0.043 | [2] -0.092 | pinometostat 0.085 | [4] 0.026 | [5] -0.027

WDR37 isoform 2 (UniProt Q9Y2I8)
inactive: IRAK-1-4 Inhibitor I 0.144 | ibrutinib -0.06 | ralimetinib -0.063 | [6] -0.118 | [2] -0.011 | [3] 0.126 | pinometostat -0.029 | [4] -0.015 | [5] 0.144
active: [1] -0.39

Source: the supplement of paper PMC10849652
